Data from PubChem BioAssay (EPA / NIEHS).
Records with an inconclusive call do not appear. Activity calls are given as the source filed them. Rule for the calls, unless noted: active = hit-call score of the fitted dose curve at least 0.9, where 1 is the maximum; inconclusive = response in the unintended direction; inactive = score below 0.9.

Assays:
[1] = target: Nuclear receptor subfamily 1 group I member 3 (Homo sapiens) (UniProt Q14994); assay: ATG_CAR_TRANS: Attagene TRANS-FACTORIAL HepG2 Assay for human Constitutive Androstane Receptor (CAR) (AID 2282969); details: HepG2 Attagene TRANS-FACTORIAL CAR reporter;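 note: activators raise reporter mRNA above DMSO so AC50 marks induction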
Nuclear receptor subfamily 1 group I member 3 (Homo sapiens), sequence (Q14994 whole entry, looked up, the tested form may be a part): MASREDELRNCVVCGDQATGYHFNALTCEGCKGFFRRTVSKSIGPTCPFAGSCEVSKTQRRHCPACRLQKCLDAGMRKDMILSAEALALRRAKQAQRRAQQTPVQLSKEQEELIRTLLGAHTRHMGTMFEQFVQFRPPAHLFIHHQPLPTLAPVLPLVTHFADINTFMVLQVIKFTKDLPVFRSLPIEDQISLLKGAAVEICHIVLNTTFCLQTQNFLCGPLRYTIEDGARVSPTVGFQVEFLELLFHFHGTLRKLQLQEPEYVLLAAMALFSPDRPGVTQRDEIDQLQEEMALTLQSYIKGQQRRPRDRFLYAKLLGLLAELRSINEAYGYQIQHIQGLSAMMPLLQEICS
How it was run: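 HepG2 cells transiently transfected with multiplexed GAL4-UAS reporter units expressing chimeric NR-Gal4 proteins; compound exposure 24 h. Reporter mRNA measured by RT-PCR, 6-FAM labelling, HpaI digestion and capillary electrophoresis; gain-of-signal fitted against DMSO baseline.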

[2] = target: Estrogen receptor (Homo sapiens) (UniProt P03372); assay: ATG_ERa_TRANS: Attagene TRANS-FACTORIAL HepG2 Assay for human Estrogen Receptor alpha (ERa) (AID 2282970); details: HepG2 Attagene TRANS ERa GAL4 reporter, mRNA
How it was run: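 HepG2 cells transiently transfected with multiplexed GAL4-UAS reporter units read out chimeric NR-Gal4 activity. After 24 h compound exposure, reporter mRNA was quantified by RT-PCR, 6-FAM labeling, HpaI digestion and capillary electrophoresis, relative to DMSO.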

[3] = target: Steroid hormone receptor ERR1 (Homo sapiens) (UniProt P11474); assay: ATG_ERRa_TRANS: Attagene TRANS-FACTORIAL HepG2 Assay for human Estrogen-Related Receptor alpha (ERRa) (AID 2282971); details: HepG2 Attagene TRANS reporter, ERRa transactivation
Steroid hormone receptor ERR1 (Homo sapiens), sequence (P11474 whole entry, looked up, the tested form may be a part): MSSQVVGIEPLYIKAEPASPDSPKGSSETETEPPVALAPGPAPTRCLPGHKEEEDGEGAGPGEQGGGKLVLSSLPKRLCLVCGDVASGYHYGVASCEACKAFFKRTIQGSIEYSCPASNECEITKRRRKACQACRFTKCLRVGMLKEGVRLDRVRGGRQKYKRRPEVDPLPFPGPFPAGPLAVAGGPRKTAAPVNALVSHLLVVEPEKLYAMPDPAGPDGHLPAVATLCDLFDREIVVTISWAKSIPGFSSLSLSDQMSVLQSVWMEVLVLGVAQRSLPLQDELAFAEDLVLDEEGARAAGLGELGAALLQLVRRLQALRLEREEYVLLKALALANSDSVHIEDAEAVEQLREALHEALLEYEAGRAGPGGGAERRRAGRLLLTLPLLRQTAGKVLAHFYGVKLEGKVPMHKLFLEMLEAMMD
How it was run: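 HepG2 cells transiently transfected with GAL4-UAS reporter units and chimeric NR-Gal4 constructs; after 24 hour compound incubation, reporter mRNA quantified by RT-PCR, fluorescent labelling and capillary electrophoresis, gain of signal versus DMSO.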

[4] = ATG_M_19_TRANS: Attagene TRANS-FACTORIAL HepG2 Assay for M19 Transcription Factor (Internal Marker) (AID 2282974); details: HepG2 Attagene TRANS-FACTORIAL M19 internal marker reporter
How it was run: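 HepG2 transiently transfected with GAL4-UAS multiplex reporter constructs, exposed 24 h; reporter RNA quantified by RT-PCR, 6-FAM labeling, HpaI digestion and capillary electrophoresis; internal background marker fitted upward versus DMSO.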

[5] = ATG_GAL4_TRANS: Attagene TRANS-FACTORIAL HepG2 Assay for GAL4 (Internal Marker) (AID 2282976); details: HepG2 Attagene TRANS GAL4 internal marker reporter
How it was run: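 Background-control readout: GAL4-UAS reporter transcript in transiently transfected HepG2 cells after 24 h compound exposure. Measured by RT-PCR, 6-FAM primer extension, HpaI digest and capillary electrophoresis; gain-of-signal fit versus DMSO.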

[6] = target: Estrogen-related receptor gamma (Homo sapiens) (UniProt P62508); assay: ATG_ERRg_TRANS: Attagene TRANS-FACTORIAL HepG2 Assay for human Estrogen-Related Receptor gamma (ERRg) (AID 2282977); details: HepG2 Attagene TRANS reporter, ERRg transactivation;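 note: hits increase reporter signal over DMSO so potencies reflect activators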
Estrogen-related receptor gamma (Homo sapiens), sequence (P62508 whole entry, looked up, the tested form may be a part): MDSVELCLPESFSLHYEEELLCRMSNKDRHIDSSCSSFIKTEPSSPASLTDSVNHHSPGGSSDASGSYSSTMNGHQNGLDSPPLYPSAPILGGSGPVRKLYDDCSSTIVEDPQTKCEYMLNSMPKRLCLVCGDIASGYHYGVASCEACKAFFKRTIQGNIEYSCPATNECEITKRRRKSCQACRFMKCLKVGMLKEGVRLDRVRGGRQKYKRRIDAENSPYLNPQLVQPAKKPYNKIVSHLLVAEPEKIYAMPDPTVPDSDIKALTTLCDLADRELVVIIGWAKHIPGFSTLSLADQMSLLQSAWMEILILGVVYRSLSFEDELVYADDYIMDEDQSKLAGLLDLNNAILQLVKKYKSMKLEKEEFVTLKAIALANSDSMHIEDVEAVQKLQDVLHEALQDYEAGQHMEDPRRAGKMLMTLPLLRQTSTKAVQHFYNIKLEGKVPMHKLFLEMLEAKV
How it was run: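 HepG2 cells transiently transfected with multiplexed GAL4-UAS reporter units and chimeric NR-Gal4 constructs were exposed to test chemicals for 24 h. Reporter mRNA was measured by RT-PCR, 6-FAM primer extension, HpaI digestion and capillary electrophoresis; gain-of-signal versus DMSO.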

[7] = target: Bile acid receptor (Homo sapiens) (UniProt Q96RI1); assay: ATG_FXR_TRANS: Attagene TRANS-FACTORIAL HepG2 Assay for Farnesoid X Receptor (FXR) (AID 2282979); details: HepG2 Attagene TRANS FXR-GAL4 reporter transcription;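 note: hits raise reporter mRNA above DMSO so AC50 marks FXR activation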
Bile acid receptor (Homo sapiens), sequence (Q96RI1 whole entry, looked up, the tested form may be a part): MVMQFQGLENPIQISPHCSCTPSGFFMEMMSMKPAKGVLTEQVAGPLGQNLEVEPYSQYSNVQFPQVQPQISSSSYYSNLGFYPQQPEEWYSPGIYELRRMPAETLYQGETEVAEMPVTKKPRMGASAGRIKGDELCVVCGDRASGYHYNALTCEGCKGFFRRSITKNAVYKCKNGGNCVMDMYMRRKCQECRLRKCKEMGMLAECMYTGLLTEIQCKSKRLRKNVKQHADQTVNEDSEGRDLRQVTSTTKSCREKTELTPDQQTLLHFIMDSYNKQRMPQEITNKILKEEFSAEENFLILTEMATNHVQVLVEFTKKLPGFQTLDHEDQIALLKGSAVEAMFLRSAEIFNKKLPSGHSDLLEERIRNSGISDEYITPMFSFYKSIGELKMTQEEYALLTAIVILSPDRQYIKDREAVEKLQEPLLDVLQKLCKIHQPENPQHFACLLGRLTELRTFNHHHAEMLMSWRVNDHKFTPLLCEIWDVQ
How it was run: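 HepG2 cells were transiently transfected with GAL4-UAS reporters driven by chimeric NR-Gal4 proteins and dosed for 24 h. Reporter mRNA was quantified by RT-PCR, fluorescent labelling, HpaI digestion and capillary electrophoresis, with gain of signal scored versus DMSO.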

[8] = target: Oxysterols receptor LXR-alpha (Homo sapiens) (UniProt Q13133); assay: ATG_LXRa_TRANS: Attagene TRANS-FACTORIAL HepG2 Assay for human Liver X Receptor alpha (LXRa) (AID 2282980); details: HepG2 Attagene TRANS reporter, LXRa transactivation
How it was run: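 HepG2 cells transiently transfected with GAL4-UAS reporter units for chimeric NR-Gal4 proteins, exposed to chemicals for 24 h. Reporter mRNA quantified by RT-PCR and capillary electrophoresis; gain of signal fitted relative to DMSO.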

[9] = target: Oxysterols receptor LXR-beta (Homo sapiens) (UniProt P55055); assay: ATG_LXRb_TRANS: Attagene TRANS-FACTORIAL HepG2 Assay for human Liver X Receptor beta (LXRb) (AID 2282981); details: HepG2 Attagene TRANS GAL4-LXRb reporter, mRNA
How it was run: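 HepG2 cells transiently transfected with multiple reporter transcription units carrying chimeric NR-Gal4 proteins acting on GAL4-UAS reporters; compound exposure 24 h. Reporter mRNA quantified by RT-PCR, 6-FAM labelling, HpaI digestion and capillary electrophoresis; gain of signal versus DMSO.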

[10] = ATG_M_32_TRANS: Attagene TRANS-FACTORIAL HepG2 Assay for M32 Transcription Factor (Internal Marker) (AID 2282984); details: HepG2 Attagene TRANS M32 internal marker reporter
How it was run: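 HepG2 cells transiently transfected with multiple GAL4-UAS reporter transcription units, dosed for 24 hours; reporter mRNA quantified by RT-PCR, 6-FAM primer extension, HpaI digestion and capillary electrophoresis. Gain-of-signal fitted versus DMSO baseline; internal background-control marker.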

[11] = target: Nuclear receptor subfamily 4 group A member 2 (Homo sapiens) (UniProt P43354); assay: ATG_NURR1_TRANS: Attagene TRANS-FACTORIAL HepG2 Assay for human Nuclear Receptor Related Protein 1 (NURR1) (AID 2282985); details: HepG2 Attagene TRANS reporter, mRNA readout
Nuclear receptor subfamily 4 group A member 2 (Homo sapiens), sequence (P43354 whole entry, looked up, the tested form may be a part): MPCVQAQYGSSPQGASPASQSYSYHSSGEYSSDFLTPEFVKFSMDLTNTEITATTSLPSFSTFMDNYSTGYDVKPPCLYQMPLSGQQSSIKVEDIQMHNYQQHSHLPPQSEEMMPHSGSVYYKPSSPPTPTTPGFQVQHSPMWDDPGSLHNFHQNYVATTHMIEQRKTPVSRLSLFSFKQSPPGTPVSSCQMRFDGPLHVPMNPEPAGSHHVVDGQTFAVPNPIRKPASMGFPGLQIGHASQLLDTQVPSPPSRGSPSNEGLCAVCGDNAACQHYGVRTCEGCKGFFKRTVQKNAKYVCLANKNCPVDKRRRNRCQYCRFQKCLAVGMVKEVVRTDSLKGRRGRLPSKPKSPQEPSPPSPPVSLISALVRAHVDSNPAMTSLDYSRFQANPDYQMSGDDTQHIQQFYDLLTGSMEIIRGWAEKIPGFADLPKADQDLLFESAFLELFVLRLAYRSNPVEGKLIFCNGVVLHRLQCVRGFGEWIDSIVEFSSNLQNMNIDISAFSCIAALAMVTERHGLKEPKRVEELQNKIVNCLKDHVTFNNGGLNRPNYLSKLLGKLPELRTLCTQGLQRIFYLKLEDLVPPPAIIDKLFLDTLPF
How it was run: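 HepG2 cells transiently transfected with GAL4-UAS reporter units and chimeric NR-Gal4 constructs; chemical exposure 24 h. Reporter mRNA quantified by RT-PCR, fluorescent labelling and capillary electrophoresis; gain of signal fitted relative to DMSO baseline.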

[12] = target: Transcriptional activator Myb (Homo sapiens) (UniProt P10242); assay: ATG_Myb_CIS: Attagene CIS-FACTORIAL HepG2 Assay for human Myeloblastosis (Myb) Proto-Oncogene Transcription Factor (AID 2282986; active = hit-call score of the fitted dose curve at least 0.9, where 1 is the maximum; inactive = score below 0.9); details: HepG2 Attagene CIS-FACTORIAL Myb reporter transcription; actives raise or lower the signal
Transcriptional activator Myb (Homo sapiens), sequence (P10242 whole entry, looked up): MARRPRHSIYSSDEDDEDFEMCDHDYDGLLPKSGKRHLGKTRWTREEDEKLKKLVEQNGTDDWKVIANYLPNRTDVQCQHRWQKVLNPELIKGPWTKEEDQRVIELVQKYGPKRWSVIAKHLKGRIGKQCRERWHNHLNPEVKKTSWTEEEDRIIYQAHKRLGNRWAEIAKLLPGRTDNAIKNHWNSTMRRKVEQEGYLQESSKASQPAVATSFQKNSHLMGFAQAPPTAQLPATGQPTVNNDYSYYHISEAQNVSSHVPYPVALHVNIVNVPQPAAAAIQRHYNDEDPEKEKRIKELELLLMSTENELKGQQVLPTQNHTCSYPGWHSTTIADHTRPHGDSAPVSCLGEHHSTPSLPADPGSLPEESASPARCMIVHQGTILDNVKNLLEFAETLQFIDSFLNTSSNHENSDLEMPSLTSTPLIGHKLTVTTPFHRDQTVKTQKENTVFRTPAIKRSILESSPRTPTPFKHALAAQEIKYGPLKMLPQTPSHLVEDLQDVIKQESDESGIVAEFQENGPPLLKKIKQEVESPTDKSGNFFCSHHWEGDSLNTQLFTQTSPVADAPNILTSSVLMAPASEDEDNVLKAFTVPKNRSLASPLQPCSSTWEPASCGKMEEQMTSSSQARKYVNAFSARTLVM
How it was run: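 Transiently transfected HepG2 cells carrying a multiplexed cis-promoter reporter set report endogenous Myb activity after 24 h compound exposure. Reporter mRNA is read by RT-PCR with capillary electrophoresis of fluorescent products, fitted bidirectionally against DMSO.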

[13] = target: Nuclear respiratory factor 1 (Homo sapiens) (UniProt Q16656); assay: ATG_NRF1_CIS: Attagene CIS-FACTORIAL HepG2 Assay for human Nuclear Respiratory Factor 1 (NRF1) Orphan Gene (AID 2282987; active = hit-call score of the fitted dose curve at least 0.9, where 1 is the maximum; inactive = score below 0.9); details: HepG2 NRF1 cis-element reporter, Attagene multiplex; actives raise or lower the signal
How it was run: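 HepG2 cells transiently transfected with multiple cis-regulated reporter units, exposed 24 h. Reporter mRNAs measured by RT-PCR, fluorescent labelling, HpaI digestion and capillary electrophoresis; bidirectional fitting against DMSO.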

[14] = ATG_NFI_CIS: Attagene CIS-FACTORIAL HepG2 Assay for human Nuclear Factor I (NFI) (AID 2282989; active = hit-call score of the fitted dose curve at least 0.9, where 1 is the maximum; inactive = score below 0.9); details: HepG2 cis-regulatory reporter, NFI response element transcription; actives raise or lower the signal
How it was run: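 Read-out: reporter mRNA via RT-PCR plus capillary electrophoresis with fluorescence detection. Transiently transfected HepG2 (endogenous TF activity on cis promoters), 24 h compound exposure; gain or loss of signal fitted against DMSO.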

[15] = target: Myc proto-oncogene protein (Homo sapiens) (UniProt P01106); assay: ATG_Myc_CIS: Attagene CIS-FACTORIAL HepG2 Assay for human Myelocytomatosis (Myc) Proto-Oncogene Transcription Factor (AID 2282990; active = hit-call score of the fitted dose curve at least 0.9, where 1 is the maximum; inactive = score below 0.9); details: HepG2, Attagene cis-reporter transcription factor activity; actives raise or lower the signal
Myc proto-oncogene protein (Homo sapiens), sequence (P01106 whole entry, looked up): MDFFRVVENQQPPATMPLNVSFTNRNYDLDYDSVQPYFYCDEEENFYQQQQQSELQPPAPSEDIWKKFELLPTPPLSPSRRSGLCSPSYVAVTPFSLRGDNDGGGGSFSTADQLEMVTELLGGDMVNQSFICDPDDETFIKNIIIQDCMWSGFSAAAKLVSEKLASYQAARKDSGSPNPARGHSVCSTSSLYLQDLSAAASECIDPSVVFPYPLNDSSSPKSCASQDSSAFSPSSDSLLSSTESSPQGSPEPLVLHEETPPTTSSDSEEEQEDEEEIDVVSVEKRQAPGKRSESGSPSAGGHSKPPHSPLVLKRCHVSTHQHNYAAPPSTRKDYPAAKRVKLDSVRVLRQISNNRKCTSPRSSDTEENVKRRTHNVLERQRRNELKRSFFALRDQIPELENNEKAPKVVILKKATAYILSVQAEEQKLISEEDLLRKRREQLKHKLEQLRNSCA
How it was run: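 HepG2 cells transiently transfected with multiple cis-promoter-driven reporter transcription units, so endogenous TF activity is read. After 24 h compound exposure, reporter mRNA was quantified by RT-PCR, 6-FAM labelling, HpaI digestion and capillary electrophoresis; bidirectional fit versus DMSO.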

[16] = target: Glucocorticoid receptor (Homo sapiens) (UniProt P04150); assay: ATG_GR_TRANS: Attagene TRANS-FACTORIAL HepG2 Assay for human Glucocorticoid Receptor (GR) (AID 2282978); details: HepG2 Attagene TRANS GR reporter, mRNA transcription;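 note: activators score as hits since higher reporter transcript over DMSO is fitted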
Glucocorticoid receptor (Homo sapiens), sequence (P04150 whole entry, looked up, the tested form may be a part): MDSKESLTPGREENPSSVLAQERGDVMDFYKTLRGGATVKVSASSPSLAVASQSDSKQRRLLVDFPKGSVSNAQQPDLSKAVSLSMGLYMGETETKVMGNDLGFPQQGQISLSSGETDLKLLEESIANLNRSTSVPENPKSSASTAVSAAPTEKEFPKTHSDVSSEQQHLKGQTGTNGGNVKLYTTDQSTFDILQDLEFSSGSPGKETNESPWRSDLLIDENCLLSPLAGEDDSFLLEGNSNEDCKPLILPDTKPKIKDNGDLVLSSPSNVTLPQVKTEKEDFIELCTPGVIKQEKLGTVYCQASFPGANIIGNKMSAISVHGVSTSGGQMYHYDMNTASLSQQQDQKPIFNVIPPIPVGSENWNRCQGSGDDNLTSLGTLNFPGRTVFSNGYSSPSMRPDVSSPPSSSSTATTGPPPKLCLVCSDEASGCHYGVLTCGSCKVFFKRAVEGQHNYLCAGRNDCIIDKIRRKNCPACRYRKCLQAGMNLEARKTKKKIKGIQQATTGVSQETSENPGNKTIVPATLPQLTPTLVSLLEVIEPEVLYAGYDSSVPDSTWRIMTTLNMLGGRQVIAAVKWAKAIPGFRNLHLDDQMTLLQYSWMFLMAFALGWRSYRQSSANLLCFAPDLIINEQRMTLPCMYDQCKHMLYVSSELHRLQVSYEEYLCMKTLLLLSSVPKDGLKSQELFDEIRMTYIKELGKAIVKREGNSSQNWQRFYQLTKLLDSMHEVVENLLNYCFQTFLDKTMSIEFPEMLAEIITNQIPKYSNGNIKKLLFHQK
How it was run: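 HepG2 cells transiently transfected with GAL4-UAS reporter units and exogenous GR-Gal4 chimera, dosed 24 h. Reporter mRNA by RT-PCR, FAM labeling, HpaI digest and capillary electrophoresis; gain-of-signal fit versus DMSO.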

[17] = ATG_M_06_TRANS: Attagene TRANS-FACTORIAL HepG2 Assay for M06 Transcription Factor (Internal Marker) (AID 2282983); details: HepG2 Attagene TRANS M06 internal marker reporter;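 note: reporter transcript level by RT-PCR then capillary electrophoresis fluorescence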
How it was run: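 HepG2 cells transiently transfected with GAL4-UAS multiple reporter units, dosed 24 h. Reporter RNA reverse-transcribed, PCR-amplified, 6-FAM-labeled, HpaI-digested and quantified by capillary electrophoresis; this internal-marker signal fitted upward relative to DMSO.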

[18] = target: X-box-binding protein 1 (Homo sapiens) (UniProt P17861); assay: ATG_Xbp1_CIS: Attagene CIS-FACTORIAL HepG2 Assay for human X-box Binding Protein 1 (XBP1) (AID 2282972; active = hit-call score of the fitted dose curve at least 0.9, where 1 is the maximum; inactive = score below 0.9); details: HepG2 XBP1 cis-element reporter, Attagene multiplex; actives raise or lower the signal
X-box-binding protein 1 (Homo sapiens), sequence (P17861 whole entry, looked up, the tested form may be a part): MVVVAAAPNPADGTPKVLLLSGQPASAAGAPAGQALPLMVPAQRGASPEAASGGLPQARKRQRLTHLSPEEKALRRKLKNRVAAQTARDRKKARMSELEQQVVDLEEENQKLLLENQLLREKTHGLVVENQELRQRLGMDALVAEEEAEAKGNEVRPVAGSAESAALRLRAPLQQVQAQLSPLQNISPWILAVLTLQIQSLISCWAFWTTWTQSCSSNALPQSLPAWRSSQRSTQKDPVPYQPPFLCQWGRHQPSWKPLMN
How it was run: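 Fluorescence-labelled cDNA fragments from reporter transcripts, separated by capillary electrophoresis, give the signal. Source: HepG2 cells transfected with promoter-driven reporter units, harvested 24 h post-dose. DMSO served as reference for bidirectional curve fitting.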

[19] = target: Hepatocyte nuclear factor 4-alpha (Homo sapiens) (UniProt P41235); assay: ATG_HNF4a_TRANS: Attagene TRANS-FACTORIAL HepG2 Assay for human Hepatocyte Nuclear Factor 4 alpha (HNF4a) (AID 2282982); details: HepG2 HNF4a transactivation reporter, mRNA readout
Hepatocyte nuclear factor 4-alpha (Homo sapiens), sequence (P41235 whole entry, looked up, the tested form may be a part): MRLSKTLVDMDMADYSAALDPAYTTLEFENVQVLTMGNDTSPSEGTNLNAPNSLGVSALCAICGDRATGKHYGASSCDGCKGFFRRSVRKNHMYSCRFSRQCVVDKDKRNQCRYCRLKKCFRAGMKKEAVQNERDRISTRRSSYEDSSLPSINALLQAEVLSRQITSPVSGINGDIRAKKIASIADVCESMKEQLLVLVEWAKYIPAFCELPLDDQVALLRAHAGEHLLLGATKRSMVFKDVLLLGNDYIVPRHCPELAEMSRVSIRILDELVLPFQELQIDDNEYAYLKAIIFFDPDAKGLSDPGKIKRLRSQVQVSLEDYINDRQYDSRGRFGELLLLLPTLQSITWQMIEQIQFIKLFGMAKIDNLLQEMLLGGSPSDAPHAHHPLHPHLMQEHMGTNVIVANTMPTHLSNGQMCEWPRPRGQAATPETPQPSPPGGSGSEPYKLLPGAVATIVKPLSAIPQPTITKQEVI
How it was run: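 HepG2 cells transiently transfected with multiplexed GAL4-UAS reporter units responsive to chimeric NR-GAL4 proteins; compound exposure 24 h. Reporter mRNA quantified by RT-PCR, 6-FAM labelling, HpaI digestion and capillary electrophoresis; gain of signal versus DMSO baseline.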

Measured: AC50

C=CC(=C)CC/C=C(\C)CCC=C(C)C
inactive: [1] | [2] | [3] | [4] | [5] | [6] | [7] | [8] | [9] | [10] | [11] | [12] | [13] | [14] | [15]

O=C(O)c1cccc(C(=O)O)n1
inactive: [1] | [2] | [3] | [5] | [6] | [16] | [7] | [17] | [10] | [11] | [12] | [13] | [14] | [15]

COc1ccc(C#N)cc1
inactive: [1] | [2] | [18] | [5] | [16] | [9] | [17] | [10] | [12] | [13] | [14] | [15]

C=CC(=O)OCCC(F)(F)C(F)(F)C(F)(F)C(F)(F)C(F)(F)C(F)(F)C(F)(F)C(F)(F)F
active: [2] 11 µM
inactive: [1] | [3] | [18] | [4] | [8] | [9] | [19] | [10] | [11] | [13] | [15]

CCCCCCCCCCCCCCCCCC[N+](C)(C)Cc1ccccc1
active: [19] 50 µM
inactive: [1] | [2] | [3] | [5] | [6] | [16] | [7] | [8] | [9] | [17] | [10] | [11] | [12] | [13] | [15]

CCCCCCCCCCCC[N+](C)(C)CCCCCCCCCCCC
inactive: [1] | [2] | [3] | [6] | [16] | [9] | [17] | [10] | [11] | [13] | [14]
active: [15] 100 µM

O=S(=O)(O)C(F)(F)C(F)(F)C(F)(F)C(F)(F)C(F)(F)C(F)(F)C(F)(F)C(F)(F)C(F)(F)C(F)(F)F
inactive: [1] | [2] | [3] | [18] | [5] | [6] | [16] | [8] | [19] | [10] | [11] | [13] | [14] | [15]

O=C(Nc1cccc([N+](=O)[O-])c1)c1cc2ccccc2cc1O
inactive: [1] | [2] | [3] | [18] | [4] | [6] | [7] | [8] | [9] | [19] | [11] | [12] | [13] | [14] | [15]

Nc1ccc(O)c(C(=O)O)c1
active: [2] 44.6 µM
inactive: [1] | [3] | [18] | [16] | [7] | [8] | [10] | [11] | [13] | [14] | [15]
